In the supplement of paper PMC7156485 one finds cell number and H1.0 immunofluorescence intensity data, which are given here for 23 compounds.

Common to all, as to conditions: concentration: 10 µM; 24 h
The test system of experiment [1] is HCC1569. Briefly: cell number relative to DMSO (% of DMSO); higher = more cells (less growth inhibition / toxicity). In outline: (§1)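 After 24 h at 37 °C with compounds at 10 µM, in triplicate, HCC1569 and TDF cells were fixed with 3.7% formaldehyde. Immunostaining used a rabbit anti-H1.0 antibody and an AlexaFluor 647 secondary, with DAPI, and six fields per well were imaged at ×10. H1.0 nuclear intensity or cell number is presented as percent of the plate control, from the median of replicates, with HCC1569 values smoothed for positional effects.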

The subject of experiment [2] is TDF. The description is as above. In outline: as §1
The test system of experiment [3] is TDF. Kind of experiment: H1.0 immunofluorescence intensity relative to DMSO (% of DMSO); higher = stronger H1.0 induction, active = 120 or more. In outline: as §1
The test system of experiment [4] is HCC1569. Kind of experiment: H1.0 immunofluorescence intensity relative to DMSO (% of DMSO); higher = stronger H1.0 induction, active = 140 or more. In outline: as §1

Each structure is given as a SMILES string. ± gives the standard deviation of the averaged measurements.
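Wherever H1.0 immunofluorescence intensity relative to DMSO is given: TDF is a line of transformed human dermal fibroblasts of mesenchymal origin.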
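Wherever cell number relative to DMSO is given: TDF denotes transformed human dermal fibroblasts of mesenchymal origin.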

Regarding `C=C(C)C1CC=C(C(=O)O)CC1` (single isomer, unassigned; (-)) [(-)-Perillic acid], the cell number in experiment [1] and in experiment [2] was 104 throughout. In addition, the H1.0 immunofluorescence intensity in experiment [3] is 95.9 (inactive); in experiment [4], 99.9 (inactive).
Regarding `CC(N)C1CCC(C(=O)Nc2ccncc2)CC1.Cl.Cl.O` (configuration not stated), the results for the cell number in experiment [1] and in experiment [2] were 109 and 104, respectively. Also, the H1.0 immunofluorescence intensity in experiment [3] was 97.1 (inactive); in experiment [4], 102 (inactive).
In the same order, the values of `CC1COc2c(N3CCN(C)CC3)c(F)cc3c(=O)c(C(=O)O)cn1c23` (configuration not stated) [Levofloxacin] are 103, 100, 98.5 (inactive) and 101 (inactive).
With `CN1CCN(CCCN2c3ccccc3Sc3ccc(C(F)(F)F)cc32)CC1.Cl.Cl` [Trifluoperazine dihydrochloride], the cell number in experiment [1] came to 87.3; in experiment [2], 108. Besides, the H1.0 immunofluorescence intensity in experiment [3] was 107 (inactive); in experiment [4] it was 141 (active).
For `NC(=O)c1ccccc1` [Benzamide], in that order: 98.5, 87.1, 99.2 (inactive) and 107 (inactive).
In the case of `COc1cccc(C(=O)NCCN2CCN(c3ccc(Cl)cc3)CC2)c1`, the cell number in experiment [1] worked out at 101; in experiment [2], 109. Further, the figures for the H1.0 immunofluorescence intensity in experiment [3] and in experiment [4] were 94.5 (inactive) and 92.3 (inactive), respectively.
For `N#CC(=Cc1ccc(O)c(O)c1)C(=O)NCCc1ccccc1` [Tyrphostin AG 698], in that order: 84.3, 91, 87.8 (inactive) and 119 (inactive).
Turning to `CCN(CC)CCOC(=O)C1(C2CCCCC2)CCCCC1.Cl` [Dicyclomine hydrochloride], the cell number in experiment [1] was determined as 100; in experiment [2], 96.7. The H1.0 immunofluorescence intensity in experiment [3] was 99.8 (inactive); in experiment [4], 93.1 (inactive).
In the same order, the values of `CCCCCC(O)C=CC1C(O)CC(=O)C1CCCCCCC(=O)O` (configuration not stated) [Prostaglandin E1] are 102 ± 2, 109 ± 10, 92.4 (inactive) and 101 (inactive).
With `c1ccc(-c2n[nH]c3c2oc2ccccc23)cc1`, the cell number is 101 in experiment [1] and 103 in experiment [2]. Further, the values for the H1.0 immunofluorescence intensity in experiment [3] and in experiment [4] were 94.2 (inactive) and 126 (inactive), respectively.
With `CN1CCN(CCCN2c3ccccc3Sc3ccc(Cl)cc32)CC1.O=C(O)C=CC(=O)O.O=C(O)C=CC(=O)O` [Prochlorperazine dimaleate], the cell number in experiment [1] was 83.7; in experiment [2], 105. Also, the H1.0 immunofluorescence intensity was 110 (inactive) in experiment [3] and 157 (active) in experiment [4].
With `O=C1CN(N=Cc2ccc(-c3ccc([N+](=O)[O-])cc3)o2)C(=O)[N-]1.[Na+]` [Dantrolene sodium], the cell number was 100 in experiment [1] and 97 in experiment [2]. Also, the H1.0 immunofluorescence intensity in experiment [3] is 100 (inactive); in experiment [4], 102 (inactive).
In the same order, the values of `NC(=O)NO` [Hydroxyurea] are 103, 108, 93.9 (inactive) and 91.8 (inactive).
For `CCC1C(=O)OCC1Cc1cncn1C.Cl` (configuration not stated) [Pilocarpine.HCl], the cell number in experiment [1] is 102 ± 2.4; in experiment [2], 94.48 ± 0.24. The H1.0 immunofluorescence intensity in experiment [3] is 97.6 (inactive); in experiment [4], 102 (inactive).
In the same order, the values of `COc1ccc(S(=O)(=O)Nc2nc(-c3cccc([N+](=O)[O-])c3)cs2)cc1OC` are 102, 92.4, 102 (inactive) and 97.7 (inactive).
Regarding `CCCC[C@@H](C=O)NC(=O)[C@H](CC(C)C)NC(=O)[C@H](CC(C)C)NC(C)=O`, the figures for the cell number in experiment [1] and in experiment [2] were 47.1 and 32.2, respectively. The H1.0 immunofluorescence intensity in experiment [3] is 160 (active); in experiment [4] it was 150 (active).
For `O=C(O)c1cc(=O)c2ccccc2[nH]1` [Kynurenic acid], the values for the cell number in experiment [1] and in experiment [2] were 107 and 106, respectively. Also, the H1.0 immunofluorescence intensity is 91.3 (inactive) in experiment [3] and 94.5 (inactive) in experiment [4].
Turning to `COCCCOc1ccnc(CS(=O)c2nc3ccccc3[n-]2)c1C.[Na+]` (configuration not stated), the cell number came to 101 in experiment [1] and 90.9 in experiment [2]. Further, the H1.0 immunofluorescence intensity in experiment [3] is 103 (inactive); in experiment [4], 106 (inactive).
With `CCCCCC=CCC(O)C=CC=CC=CC(O)CCCC(=O)O` [5(S),12(S)-DIHETE all trans], the cell number stood at 101 in experiment [1] and 106 in experiment [2]. The results for the H1.0 immunofluorescence intensity in experiment [3] and in experiment [4] were 93.5 (inactive) and 95 (inactive), respectively.
Turning to `O=c1cc(-c2ccc(O)cc2)oc2cc(OC3OC(CO)C(O)C(O)C3O)cc(O)c12` (configuration not stated) [Apigenin-7-glucoside], the results for the cell number in experiment [1] and in experiment [2] were 98.2 and 99.3, respectively. For the same compound, the H1.0 immunofluorescence intensity is 93.7 (inactive) in experiment [3] and 91 (inactive) in experiment [4].
For `CN1CCCN=C1C=Cc1cccs1.O=C(O)c1cc2ccccc2c(Cc2c(O)c(C(=O)O)cc3ccccc23)c1O` [Pyrantel Pamoate], the cell number came to 94.4 in experiment [1] and 109 in experiment [2]. Besides, the H1.0 immunofluorescence intensity in experiment [3] is 88.8 (inactive); in experiment [4], 115 (inactive).
For `CCCC(=O)O[C@]1(C(=O)CO)CC[C@H]2[C@@H]3CCC4=CC(=O)CC[C@]4(C)[C@H]3[C@@H](O)C[C@@]21C` [(11beta)-11,21-dihydroxy-3,20-dioxopregn-4-en-17-yl butyrate], in that order: 97.4, 106, 84.9 (inactive) and 102 (inactive).
For the compound `Oc1ccc(O)cc1` [Hydroquinone], the cell number in experiment [1] is 74.9 ± 1.1; in experiment [2] it was 76.8 ± 3.5. In addition, the H1.0 immunofluorescence intensity in experiment [3] was 97.3 (inactive); in experiment [4], 118 (inactive).
